About 83,000 compounds went through this panel and 20% of them were active in at least one assay; those are over-represented in the sample as a whole.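 Plates (96-well) were seeded with cells, treated with compound at one concentration, and incubated for 48 hours before percent growth was determined.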 Unmarked numbers belong to inactive results. The source made the active and inactive calls. The calls were made as follows: active = growth percent below 10; inactive = the rest.

Test systems include DU-145 prostate; K-562 leukemia; MALME-3M melanoma; MDA-MB-231 breast; RXF 393 renal; SF-268 CNS; SF-295 CNS; SF-539 CNS; UACC-257 melanoma; M14 melanoma; HCT-15 colon; HT29 colon; SNB-75 CNS; SNB-19 CNS; U251 CNS; PC-3 prostate; SK-MEL-5 melanoma; UACC-62 melanoma; LOX IMVI melanoma; SK-MEL-28 melanoma.
What all share (assay): NCI-60 one-dose screen, 48 h (100 = growth as untreated, 0 = no growth, -100 = all killed)
Conditions in all cases: 10 µM unless noted

For `CCN(CC)CCNC(=O)n1cc(-c2ccncc2)c(-c2ccc(Cl)c(OC)c2)n1`, the growth in the experiment on DU-145 prostate was 97.8%; in the experiment with K-562 leukemia it was 85.9%; in the experiment on MALME-3M melanoma, 114%; in the experiment with MDA-MB-231 breast it was 79.5%; with RXF 393 renal it was 85.3%; in the experiment on SF-268 CNS, 67.9%. The growth was 97.7% in the experiment with SF-295 CNS; 75% with SF-539 CNS; 93.1% in the experiment on UACC-257 melanoma; 78.6% with M14 melanoma; 96.1% in the experiment on HCT-15 colon; 59.4% with HT29 colon. Moreover, the growth with SNB-75 CNS is 64.7%; in the experiment with SNB-19 CNS, 93%; with U251 CNS it was 90.3%; in the experiment on PC-3 prostate, 88.2%; in the experiment on SK-MEL-5 melanoma, 94.1%; with UACC-62 melanoma, 72.5%. Also, the growth in the experiment with LOX IMVI melanoma is 92.3%; in the experiment on SK-MEL-28 melanoma, 90.2%.
For the compound `COC(=O)c1ccc2c(c1)nc(-c1cc3ccccc3[nH]c1=O)n2-c1cc(C(C)(C)C)[nH]n1`, the growth in the experiment on DU-145 prostate was 83.7%; with K-562 leukemia, 32.2%; in the experiment on MALME-3M melanoma, 96.2%; in the experiment with MDA-MB-231 breast it was 68.4%; in the experiment on RXF 393 renal it was 89.9%; in the experiment on SF-268 CNS, 72.8%. Besides, the growth in the experiment with SF-295 CNS is 93.8%; with SF-539 CNS, 92.6%; in the experiment with UACC-257 melanoma it was 78.5%; in the experiment on M14 melanoma, 58.2%; in the experiment on HCT-15 colon, 78.2%; in the experiment on HT29 colon it was 7.39% (active). The growth in the experiment with SNB-75 CNS is 101%; in the experiment with SNB-19 CNS, 35%; in the experiment with U251 CNS, 39.7%; in the experiment on PC-3 prostate, 53%; in the experiment with SK-MEL-5 melanoma, 74.9%; with UACC-62 melanoma, 51.2%. The growth with LOX IMVI melanoma was 11.2%; in the experiment with SK-MEL-28 melanoma it was 84.1%.
Regarding `CC(C)c1nc2ccccc2n1CC(=O)N/N=C/c1cccc(O)c1`, the growth was 104% with DU-145 prostate; 87% in the experiment with K-562 leukemia; 108% in the experiment on MALME-3M melanoma; 93.4% in the experiment on MDA-MB-231 breast; 104% with RXF 393 renal; 99.2% in the experiment on SF-268 CNS. The growth in the experiment with SF-295 CNS was 103%; in the experiment with SF-539 CNS, 97.6%; with UACC-257 melanoma, 87.7%; with M14 melanoma, 94.8%; in the experiment with HCT-15 colon it was 104%; in the experiment on HT29 colon, 104%. The growth is 94.1% in the experiment with SNB-75 CNS; 91.8% in the experiment with SNB-19 CNS; 103% in the experiment on U251 CNS; 87.9% in the experiment with PC-3 prostate; 100% in the experiment with SK-MEL-5 melanoma; 86.3% in the experiment with UACC-62 melanoma. Besides, the values for the growth with LOX IMVI melanoma and with SK-MEL-28 melanoma were 99.6% and 97.2%, respectively.
With `CC(C)[C@@H]1C=C2CC[C@H]3[C@](C)(CN)CCC[C@]3(C)[C@H]2CC1`, the growth in the experiment with DU-145 prostate is 44.1%; in the experiment with K-562 leukemia it was 17.5%; in the experiment on MALME-3M melanoma it was 60.2%; with MDA-MB-231 breast it was 61.3%; in the experiment on RXF 393 renal, 87.9%; in the experiment with SF-268 CNS it was 43.4%. Besides, the growth in the experiment on SF-295 CNS is 54.8%; in the experiment on SF-539 CNS it was 102%; in the experiment with UACC-257 melanoma, 104%; in the experiment with M14 melanoma, 89.3%; in the experiment on HCT-15 colon it was 44.5%; in the experiment with HT29 colon, -34.1% (active). Further, the growth is 64.8% with SNB-75 CNS; 104% in the experiment with SNB-19 CNS; 14% with U251 CNS; 69.6% with PC-3 prostate; 69.3% in the experiment on SK-MEL-5 melanoma; 86.3% in the experiment on UACC-62 melanoma. For the same compound, the growth in the experiment with LOX IMVI melanoma is 43.6%; in the experiment on SK-MEL-28 melanoma, -82.1% (active).
`COC1(OC)C2(Cl)CCC1(Cl)C(Cl)=C2Cl`: the growth in the experiment with DU-145 prostate is 108%; with K-562 leukemia, 110%; in the experiment with MALME-3M melanoma it was 99.4%; with MDA-MB-231 breast it was 106%; with RXF 393 renal it was 107%; with SF-268 CNS, 106%. Also, the growth with SF-295 CNS is 105%; in the experiment on SF-539 CNS, 101%; with UACC-257 melanoma it was 93.2%; in the experiment with M14 melanoma it was 96.9%; in the experiment with HCT-15 colon, 95%; in the experiment with HT29 colon, 101%. Further, the growth is 95.6% in the experiment on SNB-75 CNS; 105% in the experiment with SNB-19 CNS; 97.8% in the experiment on U251 CNS; 100% in the experiment on PC-3 prostate; 102% in the experiment on SK-MEL-5 melanoma; 101% in the experiment on UACC-62 melanoma. For the same compound, the results for the growth in the experiment with LOX IMVI melanoma and in the experiment with SK-MEL-28 melanoma were 94.2% and 107%, respectively.
With `C/C(=N\Nc1ccc([N+](=O)[O-])cn1)c1ccc(N)cc1`, the growth is 116% in the experiment on DU-145 prostate; 13.8% in the experiment with K-562 leukemia; 133% with MALME-3M melanoma; 88.9% in the experiment on MDA-MB-231 breast; 132% in the experiment with RXF 393 renal; 94.4% in the experiment with SF-268 CNS. The growth in the experiment with SF-295 CNS was 128%; in the experiment on SF-539 CNS it was 93.7%; in the experiment with UACC-257 melanoma it was 105%; in the experiment on M14 melanoma it was 106%; with HCT-15 colon it was 95.1%; in the experiment on HT29 colon, 101%. In addition, the growth in the experiment with SNB-75 CNS is 94.4%; with SNB-19 CNS, 95.9%; with U251 CNS, 95.7%; in the experiment with PC-3 prostate, 94.1%; with SK-MEL-5 melanoma it was 101%; with UACC-62 melanoma it was 99.1%. The growth in the experiment with LOX IMVI melanoma is 100%; in the experiment with SK-MEL-28 melanoma, 113%.
Consider `COc1ccc(NC(=O)c2sc3c(=O)[nH]c(C(F)(F)F)nc3c2C)cc1`, for which the growth with DU-145 prostate was 118%; in the experiment on K-562 leukemia it was 102%; in the experiment with MALME-3M melanoma, 102%; with MDA-MB-231 breast, 112%; in the experiment on RXF 393 renal it was 117%; with SF-268 CNS, 108%. Also, the growth in the experiment with SF-295 CNS is 111%; with SF-539 CNS it was 114%; with UACC-257 melanoma, 105%; in the experiment on M14 melanoma, 116%; with HCT-15 colon, 104%; in the experiment on HT29 colon it was 103%. Further, the growth is 93.7% in the experiment with SNB-75 CNS; 112% in the experiment with SNB-19 CNS; 98.6% with U251 CNS; 90.5% in the experiment with PC-3 prostate; 106% in the experiment on SK-MEL-5 melanoma; 98.9% with UACC-62 melanoma. Further, the growth in the experiment with LOX IMVI melanoma is 101%; in the experiment with SK-MEL-28 melanoma, 109%.

For the origin of these results see PubChem BioAssay (NCI).
